Compound activity: PubChem BioAssay, several laboratories
CSC inhib = cancer stem cell inhibition; cancer stem cell-like cells viability, luminescence; hit rate 1.1% among 300,000; inhibition, % at 7.5 µM; AID 2717; in the data active means inhibition above about 75%; tested in HMLE shEcad cells
Beta cell apopt = blocks beta cell apoptosis; INS-1E cytokine-induced death, ATP luminescence, 48 h; percent of positive-control rescue, neutral wells zero; protection from apoptosis, % (concentration not given with the values); hit rate 0.8% among 300,000; AID 435005;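 active means Every replicate reaches about 75%, or at least half do and their mean reaches it too, limit read from the data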;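 further: higher means more ATP so stronger rescue from cytokine killing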
MPTP block = permeability transition pore inhibition | isolated mouse mitochondria, Ca2+ swelling absorbance, 30 min | inhibition, % at 10 µM | hit rate 1.4% among 360,000;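 active means inhibition of 50% or more, scaled per plate between neutral and stimulator controls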
NR3A LBD binder = modulators (binders) of human NR3A ligand-binding domain; NR3A LBD differential scanning fluorimetry, Tm shift; 0% = protein alone, 100% = glycine-bound protein; Tm shift relative to glycine control, % at 25 µM; hit rate 2.5% among 340,000; AID 1259313;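 active means melting temperature shift of at least 10% of the positive control shift, at one fixed dose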
Mdm2 MdmX PPI = human Mdm2/MdmX binding inhibition; O15151+Q00987; SaOS-2 split-luciferase Mdm2/MdmX complementation, luminescence; inhibition, % at 8 µM; hit rate 3% among 330,000; AID 485346;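 active means inhibition of at least 50% at 8 µM in the primary screen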
Target sequence (O15151 whole entry, looked up): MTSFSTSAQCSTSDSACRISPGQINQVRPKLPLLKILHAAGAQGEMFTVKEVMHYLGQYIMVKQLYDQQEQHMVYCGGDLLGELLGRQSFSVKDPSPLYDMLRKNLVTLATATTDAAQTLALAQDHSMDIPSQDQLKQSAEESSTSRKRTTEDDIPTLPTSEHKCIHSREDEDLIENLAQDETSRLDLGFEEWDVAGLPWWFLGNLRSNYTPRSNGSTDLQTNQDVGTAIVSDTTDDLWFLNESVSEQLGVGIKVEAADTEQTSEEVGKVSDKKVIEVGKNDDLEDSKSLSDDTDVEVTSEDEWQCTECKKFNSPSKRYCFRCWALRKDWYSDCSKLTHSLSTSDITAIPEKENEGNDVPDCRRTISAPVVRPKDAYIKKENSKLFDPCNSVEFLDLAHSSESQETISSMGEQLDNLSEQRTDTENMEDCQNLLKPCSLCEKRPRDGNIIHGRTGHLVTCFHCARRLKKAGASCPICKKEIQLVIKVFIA
Target sequence (Q00987 whole entry, looked up): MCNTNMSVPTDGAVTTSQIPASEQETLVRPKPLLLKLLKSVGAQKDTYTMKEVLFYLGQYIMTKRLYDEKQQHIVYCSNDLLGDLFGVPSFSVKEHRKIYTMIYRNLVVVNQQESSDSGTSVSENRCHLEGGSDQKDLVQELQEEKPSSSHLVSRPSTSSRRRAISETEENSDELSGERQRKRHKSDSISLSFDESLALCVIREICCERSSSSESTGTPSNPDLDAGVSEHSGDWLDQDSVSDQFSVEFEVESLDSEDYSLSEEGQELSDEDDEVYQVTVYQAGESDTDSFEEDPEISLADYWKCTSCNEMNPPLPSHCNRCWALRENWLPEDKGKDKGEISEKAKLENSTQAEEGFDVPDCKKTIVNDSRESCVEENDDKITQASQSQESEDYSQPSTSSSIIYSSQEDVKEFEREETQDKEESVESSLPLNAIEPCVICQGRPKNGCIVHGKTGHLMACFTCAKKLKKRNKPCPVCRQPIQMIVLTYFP
Gli-Sufu antag = Gli-Sufu pathway antagonism | Sufu-KO-LIGHT fibroblasts, Gli luciferase reporter luminescence | inhibition, % at 5 µM | hit rate 0.74% among 340,000 | AID 588413;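 active means inhibition above about 55%, limit read from the data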
Numbers stand for hits; 0 = inactive; - = no result given. Most compounds without a hit are left out; they make up all but 6.6% or so of the library.

SMILES	CSC inhib	Beta cell apopt	MPTP block	NR3A LBD binder	Mdm2 MdmX PPI	Gli-Sufu antag
COP(=O)(OC)C(Nc1ccc(C)cc1)c1ccc([N+](=O)[O-])cc1 (stereo unspecified)	0	0	0	15	0	0
O=C(CSc1nnc(-c2cccs2)n1-c1ccccc1)N1CCCC1	0	0	0	11	0	0
O=C(O)C1CSC2(c3ccc(Br)cc3)CCC(=O)N12 (stereo unspecified)	0	0	0	0	0	0
O=C(Nc1nc2ccccc2s1)c1ccc(Cl)s1	0	-	0	20.9	0	0
COc1ccccc1-c1cnn2c(NCc3ccccc3)cc(C)nc12	0	0	0	10	0	0
CC(C#N)(Nc1ccc(Cl)cc1)c1cccnc1 (stereo unspecified)	0	0	0	16	0	0
CC(C)(C)NC(=O)Cn1nnc(-c2ccccc2NC(=O)c2cnccn2)n1	-	0	0	0	0	0
O=C(Nc1ccccc1Cl)NC1(C(=O)NCC2CCCO2)CCCCC1 (stereo unspecified)	0	0	0	0	0	0
COc1ccc(C2c3ccc4ccccc4c3Oc3ncn4nc(Cc5ccccc5)nc4c32)cc1OC (stereo unspecified)	0	0	0	0	0	0
O=S(=O)(c1ccc(C(F)(F)F)cc1)N1CCN(CCc2ccccc2)CC1	0	0	0	0	0	0
COc1ccc(N2CCN(C(=O)COCc3cc(-c4ccc5c(c4)OCO5)on3)CC2)cc1	0	0	0	0	0	0
CC(=O)Nc1ccc(S(=O)(=O)N(C)CCOCc2ccccc2)cc1	0	0	0	16	0	0
COc1ccccc1NC(=O)Nc1nc(CC(=O)Nc2ccc(OC)c(OC)c2)cs1	0	0	0	17	0	0
O=C1NC(c2ccccc2)(C(F)(F)F)C(=O)N1Cc1cccnc1 (stereo unspecified)	0	0	0	20	0	0
O=C(Cn1nnc2ccccc2c1=O)NCCc1ccc(F)cc1	0	0	-	-	0	-
O=C(CSc1nc2[nH]c(=O)cc(O)c2s1)Nc1ccc(Cl)c(C(F)(F)F)c1	0	0	0	12	0	0
CC(C)c1ccc(NC(=O)c2ccc(NS(C)(=O)=O)cc2)cc1	0	0	0	20	0	0
Nc1c2c(nc3ccc(Br)cc13)N(c1ccccc1)CC2	0	0	0	10.1	0	0
CCSC1=N/C(=C\c2cccc(F)c2)C(=O)S1	0	0	0	15	0	0
COc1ccc([C@@H]2[C@@H]3C(=O)N(C(C)(C)C)C(=O)[C@@H]3[C@]3(Cc4ccc(Cl)cc4)C(=O)N(c4ccc(OC)cc4)C(=O)N23)cc1	0	0	0	0	0	0
O=C(Nc1nc2c(s1)CCCC2)c1ccc(S(=O)(=O)N2CCCc3ccccc32)cc1	0	0	0	0	0	0
CC(C)(CCC(=S)N1CCOCC1)c1ccccc1	-	-	0	11	-	0
CSc1ccc(NC(=O)Nc2ccccc2C(N)=O)cc1	0	0	0	10	0	0
CSC1=NSC2=NC(=O)/C(=C\c3cccs3)C(=N)N12	0	0	0	0	-	0
CC1(C(=O)Nc2ccccc2Br)CCN1C(=O)Cc1ccc(Cl)cc1Cl (stereo unspecified)	-	-	0	-	-	-
SMILES	CSC inhib	Beta cell apopt	MPTP block	NR3A LBD binder	Mdm2 MdmX PPI	Gli-Sufu antag
COc1cc(SSc2cc(OC)cc([N+](=O)[O-])c2N)c(N)c([N+](=O)[O-])c1	0	0	0	37	0	0
CS(=O)(=O)Nc1ccc(C(=O)Nc2ccc3ccccc3c2)cc1	0	0	0	31	0	0
Cc1ccc(C)c(NC(=O)C(Sc2nncn2C)c2ccccc2)c1 (stereo unspecified)	-	0	0	0	0	0
COc1ccc(-c2cnc3c(NC=O)cc(-c4ccccc4OC)cn23)cc1OC	-	-	0	-	-	-
CCC(C(=O)N1CCN(Cc2ccc3c(c2)OCO3)CC1)n1nnc2ccccc2c1=O (stereo unspecified)	-	-	0	-	-	-
O=C(CC(O)CCc1ccccc1)c1ccc(O)cc1 (stereo unspecified)	-	-	0	0	0	0
O=C(Nc1cccc(Cl)c1)c1ccc(S(=O)(=O)NCC2CCCO2)cc1 (stereo unspecified)	-	0	0	21.1	0	0
c1ccc(CNc2nc(-c3cccs3)nc3ccccc23)nc1	0	0	0	0	0	0
O=c1c2ccccc2nc(/C=C/c2ccc(Br)cc2)n1CCO	77.5	0	0	0	0	0
COc1ccc2nc(NC(C)=O)sc2c1	0	0	0	0	0	0
O=C(N/N=C/c1cccs1)c1c[nH]c2ccccc12	0	0	0	14	0	0
S=c1nc[nH]c2nc[nH]c12	84.3	0	0	0	0	0
CCOC(=O)[C@@H]1[C@H]2COc3ccc(Br)cc3[C@@H]2N2C(=O)N(c3ccc(C)cc3)C(=O)[C@@]12C	0	0	0	0	0	0
O=[N+]([O-])c1cccc(-c2cn3nc(-c4ccccc4)c(-c4ccccc4)nc3n2)c1	0	98	0	0	0	0
CNC[C@H]1Oc2ccc(NC(=O)C3CCCCC3)cc2CC(=O)N([C@H](C)CO)C[C@@H]1C	0	0	0	0	0	0
NS(=O)(=O)c1cccc(NC(=O)c2ccc(NS(=O)(=O)c3cccc([N+](=O)[O-])c3)cc2)c1	0	0	0	30	0	0
Cc1ccc(S(=O)(=O)N2C[C@H]3[C@H]4C(=O)N(c5ccccc5)C(=O)[C@H]4C[C@H](OC(=O)Nc4cccs4)[C@@]3(O)C2)cc1	-	-	0	-	-	-
Cc1ccc2nc(-c3sc4nc(C)ccc4c3N)[nH]c2c1	0	0	0	25	0	0
O=C(N/N=C/c1ccccc1C(=O)O)c1ccc(COc2cccc3cccnc23)cc1	0	0	0	0	0	0
COc1ccccc1-c1csc(NC(=O)c2cc(-c3cccs3)nc3ccccc23)n1	0	0	0	0	0	0
CC(=O)Nc1ccc(Nc2nc(Cl)nc(Nc3ccc(NC(C)=O)cc3)n2)cc1	0	0	0	13.1	0	0
Cc1csc(NC(=O)c2ccc(COc3ccccc3)o2)n1	79	0	0	0	0	0
CCC(=O)Nc1nnc(Sc2ccc(N(C)C)cc2)s1	0	0	0	0	0	0
COc1cc(NC(=O)COc2ccc(Cl)cc2)ccc1-c1cc2ccccc2oc1=O	0	0	0	10	0	0
O=C(Nc1ccncc1)Nc1ccc(F)cc1F	0	0	0	0	0	0
COc1ccc(C2c3ccc(O)cc3Oc3ncn(Cc4ccco4)c(=N)c32)cc1OC (stereo unspecified)	0	0	0	0	0	0
COc1ccc2[nH]c(-c3cccc(F)c3)cc(=O)c2c1	76	0	0	0	0	0
CCOC(=O)/C(=C\c1cn(C)c2ccccc12)[N+](=O)[O-]	0	0	0	34	0	0
CCOC(=O)c1c(C)oc2c1c(CN1CCN(C(=O)OCC)CC1)c(O)c1ccccc12	0	0	0	10.2	0	0
